The target of one experiment is HDHD2. Kind of experiment: pooled miR-30 sensor sort-seq; sequence = guide strand. Particulars: shRNA.
As for TAAACTTCTGGCTGCAGTCAGA, the sensor-assay potency score (higher = more potent) was -0.973.
Still for that read-out and setting: the result for TTTCTTCATCTGATGCTCGATA reads -0.755; that for TCAACTAGCAGCATGGGTCTGA, 0.908; that for TTCCGCTCTAGTAAACTTCTGG, 0.0507.
The sequence TTGCTATCAGAGGTGCTCCATC showed a sensor-assay potency score (higher = more potent) of -0.808.
Sequence TTCCTTTGAAATCAGGTAGTGC gave a sensor-assay potency score (higher = more potent) of -0.746.
TAACAGGTCTTGCTTGCTCTCT returned a sensor-assay potency score (higher = more potent) of -0.886.
TTTCTCAACCTTTCTAACAGGT showed a sensor-assay potency score (higher = more potent) of 0.329.

For a further experiment, the target named is HEATR8. The experiment is described as above. Particulars: shRNA.
For TACCACTCCAGCACCGAGCTGA, the sensor-assay potency score (higher = more potent) is -0.0285.
Still for that read-out and setting: as for TTCACCACTTTCACCACCCAGC, the figure is -0.301.
AACATGACTGAGCACTTCCGGA showed a sensor-assay potency score (higher = more potent) of -0.961.
On the same count and under the same terms, the result for TTGAGTGATGGTCACGCTCAAA reads -1.7.
TTCTTTATCATGGTCTTCTTTT had a sensor-assay potency score (higher = more potent) of -1.04.
Turning to TAACACACCCATGAGTTCCCGT, the sensor-assay potency score (higher = more potent) is -0.71.
In turn, TAACAGGGTCTTCACACACTTC showed a sensor-assay potency score (higher = more potent) of -1.46.
Same read-out and setting: as for TTCAACACAGAGACATTGGTGT, the figure is 0.958.
As for TTCAGGTTCAGCTTGGAGGTGT, the sensor-assay potency score (higher = more potent) came to 0.381.
In turn, TTGGTCTCTTCCTTATCTCTGG registered a sensor-assay potency score (higher = more potent) of -0.426.
TTGGCGGTCTTCTCAGACCTGC yielded a sensor-assay potency score (higher = more potent) of -0.945.
On the same count and under the same terms, the result for TTGAACTTGTGCTCCAGGTGGT reads 0.565.

Source of the values: the OligoGym collection.
Also: reference of the scale not given here.
